Results on five compounds are retold here after PubChem BioAssay.

Calls of active or inactive are those of the source.

For test [1], the system named is Human papillomavirus type 1a protein E7 (residues 44-93). The experiment in a line: small molecules binding HPV E7 44-93 – biochemical, small-molecule microarray, residues 44-93, 635 nm fluorescence, primary screen (AID 1108).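 Further: E7 fragment applied at 1 µg/mL in TBST for 1 h at 4 C; score combines spot fluorescence with its signal to noise ratio.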 To be noted: fluorescence 635 nm, higher = more signal.
Test [2] is described as follows: hepatitis C replication reporter changes, two-sided – Huh7 cells, luciferase reporter, HCV replication inhibitor project, primary screen (AID 1109).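 Further: huh7 hepatoma cells harbouring a luciferase neomycin HCV replicon reporter; luciferase luminescence as measure of HCV replicon replication; test concentration not given here.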 The conditions noted are these: Huh7 HCV replicon luciferase reporter, 48 h; higher = more signal. (In general: Reporter assays use an easily measured gene product as a stand-in for the process of interest.)
Test [3] has as its target Left-right determination factor 2 (Homo sapiens) (UniProt O00292). The experiment in a line: small molecules binding LEFTY2 protein – biochemical, small-molecule microarray, 635 nm fluorescence scan, primary screen (AID 1110). To be noted: higher = more signal.
Test [4] has as its target Calmodulin-1 (Homo sapiens) (UniProt P0DP23). The experiment in a line: small molecules binding calmodulin-1 with EGTA – biochemical, small-molecule microarray, Cy5-labelled CALM1, profiling panel (AID 1111).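 Further: labelled calmodulin applied in Tris saline Tween buffer holding calcium plus EGTA and DTT.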 The conditions noted are these: Cy5-CALM1 binding fluorescence, higher = more signal.
The target is the same in test [5]. As to the kind of experiment: small molecules binding Ca-loaded calmodulin-1 – biochemical, small-molecule microarray, Cy5-labelled CALM1, plus calcium, artefact control for SMM control-protein annotation, profiling panel (AID 1112).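 Further: score merges spot fluorescence with signal to noise from triplicate slides.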 The conditions noted are these: Cy5-CALM1 binding fluorescence, higher = more signal.
Test [6] in a line: probe aWnt5a binding to arrayed compounds – biochemical, biotinylated probe, 635/667 nm fluorescence, primary screen (AID 1113).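 Further: score merges 667 nm fluorescence intensity with signal-to-noise per printed feature.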 The conditions noted are these: small-molecule microarray, higher = more signal.
A short description of test [7]: probe aShh binding to arrayed compounds – biochemical, biotinylated probe, 635/667 nm fluorescence, primary screen (AID 1114).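 Further: probe is biotin-labelled aShh protein from a stem cell growth factor screen; measures binding of labelled protein to compounds printed on the slide; score merges feature fluorescence at 667 nm with signal-to-noise.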 To be noted: small-molecule microarray, higher = more signal.
Test [8] is described as follows: probe aNog binding to arrayed compounds – biochemical, biotinylated probe, 635/667 nm fluorescence, primary screen (AID 1115).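 Further: probe is biotinylated aNog protein used at 0.15 µg/mL for 1 h at 4 C; z-score combines 667 nm fluorescence of each spot with its signal to noise.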 To be noted: small-molecule microarray, higher = more signal.
The target of test [9] is Torsin-1A-interacting protein 1 (Homo sapiens) (UniProt Q5JTV8). The experiment in a line: compound microarray binding of lysate hLAP1 – cell lysate, small-molecule microarray, COS7 lysate, 635/667 nm fluorescence, primary screen (AID 1116). The conditions noted are these: 635 nm fluorescence, higher = more signal.
Test [10] concerns the target Alpha-bungarotoxin (Bungarus multicinctus) (UniProt P60615). The experiment in a line: compounds binding labelled alpha-BTX control protein – biochemical, small-molecule microarray, Alexa647 label, 635/667 nm fluorescence, artefact control for SMM control protein annotation, profiling panel (AID 1117). The conditions noted are these: alpha-BTX-A647 binding fluorescence, higher = more signal.

The target of another test is Albumin (Bos taurus) (UniProt P02769). The experiment in a line: compounds binding labelled BSA control protein – biochemical, small-molecule microarray, Alexa647 label, 635/667 nm fluorescence, artefact control for SMM control protein annotation, profiling panel (AID 1118).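 Further: score merges 667 nm emission intensity and signal-to-noise per printed compound spot.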 To be noted: BSA-A647 binding, fluorescence 635 nm, higher = more signal.
Test [11] can be described thus: probe aXIP binding to arrayed compounds – biochemical, NeuroSMM set, 635/667 nm fluorescence, primary screen (AID 1119).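 Further: probe is the protein aXip251-270 applied at 1 µg/mL to compound-printed slides; binding of probe to printed compounds measured as 667 nm fluorescence plus signal to noise.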 To be noted: small-molecule microarray, higher = more signal, called active from +8 up or from −8 down.
Test [12] is described as follows: probe aNOTCH3 binding on compound microarray – biochemical, small-molecule microarray, 635/667 nm fluorescence, primary screen (AID 1120).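 Further: probe is a biotin-tagged antibody raised against NOTCH3 rather than NOTCH3 protein; score merges spot fluorescence near 667 nm with spot signal to noise.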 To be noted: higher = more signal.
A short description of test [13]: probe aNOTCH2 binding on compound microarray – biochemical, small-molecule microarray, 635/667 nm fluorescence, primary screen (AID 1121).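 Further: score merges feature fluorescence read at 667 nm with its signal to noise.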 To be noted: higher = more signal.
Test [14] concerns the target Carbonic anhydrase 2 (Homo sapiens) (UniProt P00918). The experiment in a line: compounds binding carbonic anhydrase 2 – biochemical, small-molecule microarray, Alexa647-labelled CAII, profiling panel (AID 1122). The conditions noted are these: CAII-A647 binding fluorescence, higher = more signal.
The nature of test [15]: COS7 lysate on small-molecule microarray, probe aHis, 635 nm (AID 1123).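 Further: z-score combines 667nm fluorescence intensity with signal-to-noise per printed compound spot.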 To be noted: COS7 cell lysate, fluorescence, higher = more signal.
A short description of test [16]: probe aLAP1 signal on lysate-treated microarray – cell lysate, small-molecule microarray, COS7 lysate, primary screen (AID 1124).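 Further: lysate comes from COS7 cells expressing LAP1 and is applied at 0.3 µg/mL; score merges spot fluorescence near 667 nm with signal-to-noise over triplicate slides.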 To be noted: probe aLAP1, fluorescence, higher = more signal.
In another test the test system is Sam68 (KHDRBS1). The experiment in a line: compounds binding KHDRBS1 protein – biochemical, small-molecule microarray, 635 nm fluorescence, primary screen (AID 1125).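 Further: score merges 667 nm channel intensity with signal to noise over triplicate slides.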 To be noted: higher = more signal.
Test [17] relates to Chordin-like protein 2 (CHRDL2). The experiment in a line: compounds binding chordin-like 2 – biochemical, small-molecule microarray, 635 nm fluorescence, primary screen (AID 1126).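 Further: printed compound slides probed with Chrdl2 protein at 4 µg/mL for 1 h at 4 C; score merges 667 nm emission intensity with signal to noise over three replicate slides.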 The conditions noted are these: fluorescence 635 nm, higher = more signal.
The target of test [18] is Concanavalin-A (Canavalia ensiformis) (UniProt P02866). The experiment in a line: compounds binding concanavalin A lectin – biochemical, small-molecule microarray, Alexa647 label, 635 nm, artefact control for SMM control protein annotation, primary screen (AID 1127).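 Further: z combines 667 nm emission intensity with signal-to-noise across three replicate slides.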 The conditions noted are these: ConA-A647 binding fluorescence, higher = more signal.
Sequence of Concanavalin-A (Canavalia ensiformis) (P02866 whole entry, looked up): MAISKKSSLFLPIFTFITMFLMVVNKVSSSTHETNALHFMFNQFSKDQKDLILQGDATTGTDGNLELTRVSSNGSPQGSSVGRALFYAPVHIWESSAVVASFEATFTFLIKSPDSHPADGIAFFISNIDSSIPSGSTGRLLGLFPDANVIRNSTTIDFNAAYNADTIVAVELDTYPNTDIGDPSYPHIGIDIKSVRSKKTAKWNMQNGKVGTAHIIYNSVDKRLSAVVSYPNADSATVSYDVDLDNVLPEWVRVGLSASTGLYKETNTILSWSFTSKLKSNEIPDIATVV

Sequence of Alpha-bungarotoxin (Bungarus multicinctus) (P60615 whole entry, looked up): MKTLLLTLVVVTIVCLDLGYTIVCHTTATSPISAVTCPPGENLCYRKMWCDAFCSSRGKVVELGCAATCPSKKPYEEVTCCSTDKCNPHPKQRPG
Sequence of Left-right determination factor 2 (Homo sapiens) (O00292 whole entry, looked up): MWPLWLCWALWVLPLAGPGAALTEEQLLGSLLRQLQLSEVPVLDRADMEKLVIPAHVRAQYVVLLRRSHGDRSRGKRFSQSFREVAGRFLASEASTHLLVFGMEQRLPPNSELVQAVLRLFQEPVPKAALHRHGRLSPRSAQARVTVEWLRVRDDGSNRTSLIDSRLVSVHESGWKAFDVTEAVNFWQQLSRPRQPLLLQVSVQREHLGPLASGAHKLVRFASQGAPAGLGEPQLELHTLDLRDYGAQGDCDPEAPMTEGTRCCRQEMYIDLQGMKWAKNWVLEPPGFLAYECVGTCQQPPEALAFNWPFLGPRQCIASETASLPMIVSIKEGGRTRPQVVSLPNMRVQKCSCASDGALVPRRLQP
Sequence of Torsin-1A-interacting protein 1 (Homo sapiens) (Q5JTV8 whole entry, looked up): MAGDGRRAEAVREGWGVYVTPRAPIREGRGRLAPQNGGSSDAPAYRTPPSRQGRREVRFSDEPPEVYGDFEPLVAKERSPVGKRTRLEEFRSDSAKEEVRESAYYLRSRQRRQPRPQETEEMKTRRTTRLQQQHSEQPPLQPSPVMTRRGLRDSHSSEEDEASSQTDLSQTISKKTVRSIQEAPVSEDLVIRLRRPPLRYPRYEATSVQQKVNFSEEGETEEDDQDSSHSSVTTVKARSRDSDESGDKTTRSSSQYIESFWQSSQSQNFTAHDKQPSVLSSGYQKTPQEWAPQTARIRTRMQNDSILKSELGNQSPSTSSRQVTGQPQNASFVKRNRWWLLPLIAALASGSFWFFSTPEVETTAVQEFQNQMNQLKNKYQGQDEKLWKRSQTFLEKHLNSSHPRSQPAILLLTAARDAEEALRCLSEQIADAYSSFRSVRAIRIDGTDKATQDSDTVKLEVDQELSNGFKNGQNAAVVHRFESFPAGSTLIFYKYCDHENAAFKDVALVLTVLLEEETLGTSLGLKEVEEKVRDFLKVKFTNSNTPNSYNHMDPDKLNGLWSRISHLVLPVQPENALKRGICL
Sequence of Albumin (Bos taurus) (P02769 whole entry, looked up): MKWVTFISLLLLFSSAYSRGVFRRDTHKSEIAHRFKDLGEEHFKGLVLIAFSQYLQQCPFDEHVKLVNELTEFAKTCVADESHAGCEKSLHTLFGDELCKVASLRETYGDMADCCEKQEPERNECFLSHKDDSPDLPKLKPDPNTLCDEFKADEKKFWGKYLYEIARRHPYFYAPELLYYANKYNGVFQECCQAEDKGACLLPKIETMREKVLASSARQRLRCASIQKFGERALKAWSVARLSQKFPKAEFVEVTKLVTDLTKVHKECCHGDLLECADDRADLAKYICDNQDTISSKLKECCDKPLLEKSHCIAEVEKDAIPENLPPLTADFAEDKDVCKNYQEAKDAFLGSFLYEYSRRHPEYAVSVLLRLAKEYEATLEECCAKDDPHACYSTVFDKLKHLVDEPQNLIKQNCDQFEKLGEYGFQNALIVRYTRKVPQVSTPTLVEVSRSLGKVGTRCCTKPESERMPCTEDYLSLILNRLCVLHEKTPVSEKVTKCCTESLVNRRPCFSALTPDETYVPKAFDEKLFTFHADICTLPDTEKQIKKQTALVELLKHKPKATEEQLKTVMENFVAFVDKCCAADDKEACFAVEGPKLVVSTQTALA

In the case of `C=CCN1C(=O)[C@]2(O[C@H](CCO)[C@@H]([Si](C)(C)c3ccc(OC)cc3)[C@@H]2C)c2ccccc21`, the composite z-score was 0.925 in [1]; -0.774 in test [3]; -0.0667 in test [4]; -0.0278 in test [5]; -0.232 in test [6]; -0.358 in test [7]. In addition, the composite z-score was -0.118 in test [8]; -0.547 in [9]; -0.0693 in test [10]; 0.482 in the test with Albumin (Bos taurus); -0.157 in test [12]; -0.129 in test [13]. For the same compound, the composite z-score in test [14] was 0.277; in test [15], 0.621; in [16], -0.116; with Sam68 (KHDRBS1), -0.241; in test [17], -0.884; in test [18], 0.201. In [2], this compound had a z-score of -5.21. The composite Z-score in test [11] was -0.291 (inactive).
Turning to `[N-]=[N+]=NCc1ccccc1C[C@]1(C(=O)N2CCCCC2)N=C(c2ccc(OCCCO)cc2)O[C@H]1c1ccccc1`, the composite z-score was 0.809 in test [1]; -1.05 in [3]; 0.816 in [4]; 0.407 in test [5]; 0.105 in test [6]; 0.134 in [7]. For the same compound, the composite z-score in [8] was 0.437; in test [9] it was 1.11; in [10] it was -0.049; in the test with Albumin (Bos taurus), -0.0604; in [12], 0.23; in [13] it was -0.0323. Also, the composite z-score in test [14] was 0.564; in test [15], 1.22; in [16], -0.0174; in the test on Sam68 (KHDRBS1), 0.979; in test [17], -1.02; in [18] it was 0.717. This compound came in with a z-score in [2] of -3.2. Further, the composite Z-score in test [11] was 0.397 (inactive).
In the case of `C=C(/C(=C/C[C@@H](OC(C)=O)c1ccccc1OCCO)c1cc(C(=O)OC)ccc1OC)C(C)C`, the composite z-score in [1] was 0.326; in test [3] it was -0.0061; in test [4] it was 0.543; in [5] it was -0.692; in [6], -0.0643; in test [7] it was -0.304. Besides, the composite z-score in test [8] was 0.051; in test [9] it was 0.385; in [10] it was -0.598; with Albumin (Bos taurus), 0.344; in test [12] it was 0.217; in test [13], -0.0548. The composite z-score in [14] is 0.697; in test [15], 0.335; in [16], -0.394; in the test on Sam68 (KHDRBS1), 0.373; in test [17], -0.134; in test [18], 1.02. For the same compound, in test [2], the z-score is -1.69. Moreover, the composite Z-score in test [11] is 0.231 (inactive).
As for `CC(C)CNC(=O)[C@@H]1c2ccccc2C(=O)N(Cc2ccccc2Cl)[C@H]1c1ccc(CO)cc1`, the composite z-score is 1.07 in test [1]; -1.09 in [3]; 0.0642 in test [4]; -0.116 in test [5]; -0.244 in test [6]; -0.0813 in test [7]. The composite z-score was -0.0769 in [8]; 1.69 in test [9]; -1.39 in test [10]; -0.261 in the test with Albumin (Bos taurus); -0.212 in test [12]; -0.0404 in test [13]. Also, the composite z-score was 0.687 in test [14]; 1.57 in test [15]; 0.397 in [16]; -0.537 in the test with Sam68 (KHDRBS1); -0.686 in test [17]; -1.68 in [18]. Further, the z-score in test [2] was -0.249. Further, the composite Z-score in test [11] is 0.191 (inactive).
Regarding `O=C1N(CCS(=O)(=O)c2ccccc2)c2ccccc2[C@@H]2OC(c3ccc(OCCCO)cc3)=N[C@]12CCS(=O)(=O)c1ccccc1`, the composite z-score was 1.38 in test [1]; 0.8 in test [3]; 1.67 in test [4]; 0.176 in test [5]; 0.0142 in test [6]; 0.109 in [7]. In addition, the composite z-score in test [8] was 0.0373; in test [9], 2.17; in [10] it was 1.67; with Albumin (Bos taurus) it was 0.929; in test [12], 0.0496; in test [13], 0.0684. For the same compound, the composite z-score in test [14] was found to be 0.503; in test [15], 2.8; in test [16] it was 1.21; with Sam68 (KHDRBS1) it was 1.29; in test [17], 1.1; in test [18], 1.15. Also, in [2], the z-score turned out to be 0.182. Further, in test [11], the composite Z-score is 0.759 (inactive).
